Source: PubChem BioAssay (National Center for Advancing Translational Sciences (NCATS))
An excerpt weighted towards active compounds, which were near 7.9% of everything screened.
Marburg entry inh: Marburg virus entry inhibition; 300,000 compounds, 1.8% hits; AID 540276; Potency, µM (doses to about 37.8 µM), without a hit: at the highest dose activity change, negative = inhibition, usual class: inhibitors; Marburg virus pseudotyped entry inhibition, cell reporter; calls by dose curve; tested in HEK293 cells; further: potency means the concentration at half of the fitted maximal effect; on the % scale 0 is the no-effect control and ±100 the full control effect
HCV inh: blocks hepatitis C virus; Potency, µM (doses to about 41.8 µM), inactives show top-dose activity change, negative = inhibition, usual class: inhibitors; Huh7.5.1 HCVcc-Cre infection, luciferase reporter, 44 h; 340,000 compounds, 3.4% hits; AID 651820; further: potency means the concentration at half of the fitted maximal effect; on the % scale 0 is the no-effect control and ±100 the full control effect
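HCVcc-Cre virus at an moi near 0.5 was added right after compound to cells cultured 4 h from seeding (1,000 cells/well). Luciferase activity was determined 44 h later, 15 min after substrate addition at RT.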
LASV entry inh: blocks Lassa virus binding to or entry into cells; Lassa virus pseudotype entry inhibition, cell reporter; Potency, µM (doses to about 37.9 µM), without a hit: at the top dose activity change, negative = inhibition, usual class: inhibitors; 300,000 compounds, 1.2% hits; AID 540256; calls by dose curve; tested in HEK293 cells; further: potency means the concentration at half of the fitted maximal effect; on the % scale 0 is the no-effect control and ±100 the full control effect; nearly all actives have a fitted effect of over 50% in size
HCMV inh: inhibitors of human cytomegalovirus; HFF cells, HCMV-luciferase reporter, 72 h; hits give low values; activity change, negative = inhibition, % at 57.5 µM; 410,000 compounds, 4.5% hits; in the data active means activity change below about -60%; inconclusive means no clear call, values can overlap the other calls; inactive means above about -39%; further: on the % scale 0 is the no-effect control and ±100 the full control effect
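Screen run at 2 compound doses on HFFs infected with reporter HCMV, MOI 1 PFU/cell. Luciferase activity from cell lysates at 72 h post infection gave inhibition relative to buffer-only and Salinomycin wells.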
FMDV antiviral: foot and mouth disease virus antiviral activity; FMDV antiviral cell-based qHTS; Potency, µM (series often up to 57.9 µM), for the others: top-dose activity change, negative = inhibition, usual class: inhibitors; 410,000 compounds, 1.2% hits; AID 1159524; calls by dose curve; tested in HEK293T cells; further: read-out not given here; potency means the concentration at half of the fitted maximal effect; on the % scale 0 is the no-effect control and ±100 the full control effect; nearly all actives have a fitted effect of over 45% in size
HCV confirm: confirmation of hepatitis C virus inhibitors; shares compounds with HCV inh; Potency, µM (series often up to 41.8 µM), inactives show at the top dose activity, negative = inhibition, usual class: inhibitors; 640 compounds, 78% hits; HCVcc-Cre infectious virus cell assay, luciferase, inhibition; further: potency means the concentration at half of the fitted maximal effect; nearly all actives have a fitted effect of over 80% in size
HCV cytotox: toxic to HCV host cells, flagging false HCV inhibitors | shares compounds with HCV inh | HCV host cell line cytotoxicity counterscreen | Potency, µM (highest dose often 41.8 µM), for inactives: at the highest dose activity change, negative = cytotoxicity, usual class: inhibitors | 640 compounds, 22% hits | AID 720576;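 further: potency means the concentration at half of the fitted maximal effect; 44 h compound exposure; on the % scale 0 is the no-effect control and ±100 the full control effect; nearly all actives have a fitted effect of over 55% in size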
* marks the source's active call; other numbers are inactive results; ? = inconclusive; . = no result shown; ! = a repeat was not active; [ ] = remark or other dose. Unless noted, the call rests on the fitted dose curve; in most records, active means well fitted curve in the direction sought with a large enough effect; inconclusive means small, poorly fitted or top-dose-only effect, or another doubt; inactive means no such curve, though single readings can be large; an effect the other way counts as inactive or inconclusive.

SMILES	Marburg entry inh	HCV inh	LASV entry inh	HCMV inh	FMDV antiviral	HCV confirm	HCV cytotox
CCCCOc1ccc(C2c3c(-c4ccccc4O)n[nH]c3C(=O)N2Cc2ccncc2)cc1OC (stereo not given)	?	.	?	6.8	7.5%	.	.
CCC(C)NC(=O)CSc1nc(-c2cccs2)cc(C(F)(F)F)n1 (stereo not given)	-24.3%	4.47µM*	-8.2%	?	.	19.9µM*	-35.9%
CCSc1nnnn1-c1ccccc1	4.2%	7.4%	2.4%	7.7	-0.2%	.	.
CCn1nc(C)c(CNC(=O)c2ccc(OC3CCN(Cc4ccccn4)CC3)cc2)c1C	?	1µM*	?	-91.0*	?	0.56µM*	1.12µM*
Cc1cc(=O)n(C)c(=O)n1CCCCCCOc1cccc([N+](=O)[O-])c1	-55.5%	7.08µM*	9.7%	-26.0	?	9.95µM*	-18.9%
COc1ccc(-c2nc(SCc3ccccc3)n(S(C)(=O)=O)n2)cc1	-10.7%	2.82µM*	-3.4%	35.8	-17.8%	-27.1%	34.5%
CCC(=O)N1CCN(c2ccc(NC(=O)c3ccc(N4CCOCC4)c([N+](=O)[O-])c3)cc2)CC1	11.1%	-21.8%	-0.5%	16.9	?	.	.
N#C/C(=N\Nc1ccccc1)C(N)=S	3.5%[46.1 µM]	-11.7%	-3.3%	-18.6	-4.4%	.	.
COc1ccc(OCC(=O)Nc2ccc3nc(C)sc3c2)cc1	4.6%[46.1 µM]	-21.1%	3.8%	?	1.0%	.	.
COc1cccc(N(C(=O)CCl)C(C(=O)NCCc2ccccc2)c2cccs2)c1 (stereo not given)	?	0.708µM*	?	-100.4*	15.8µM*	0.887µM*	0.499µM*
Cc1cc(C)c(NS(=O)(=O)c2ccc3c(c2)oc(=O)n3C)c(C)c1	.	.	.	?	-8.9%	.	.
c1ccc(Nc2nc(NCc3ccco3)c3ccccc3n2)cc1	?	3.98µM*	12.6µM*	-66.2*	14.1µM*	14.1µM*	25µM*
CCC(CC)=NNc1cccc([N+](=O)[O-])c1	-12.6%	?	-5.1%	-34.1	-8.8%	.	.
Cc1cc(C)nc(NCC(O)CNc2ccccc2Cl)n1 (stereo not given)	-46.1%	?	-18.3%	-29.6	?	28µM*	12.3%
COc1ccc(-c2cc(C(=O)Nc3ccc(Br)cc3)no2)cc1	2.9%	-16.5%	4.5%	-28.1	9.3%	.	.
Cc1cccc(C(=O)N=c2c(C#N)cc3c(=O)n4cccc(C)c4nc3n2Cc2ccco2)c1	14.1µM*!	5.62µM*	2.7%	-31.3	5.5%	3.96µM*	0.4%
c1ccc(-c2cccc(-c3ccccn3)n2)nc1	2.06µM*	5.62µM*	2.06µM*	-100.8*	9.5%	3.53µM*	3.53µM*
COc1ccc(Cl)cc1NC(=O)c1ccoc1C	1.4%	5.62µM*	18.3%	26.2	-8.2%	14.1µM*	7.9%
Oc1ccc(Br)cc1-c1ccn[nH]1	?	?	9.1%	?	11.7%	-27.6%	-19.7%
Cc1ccccc1-c1ccc(CN2CCc3nnc(C(NS(C)(=O)=O)C(C)C)n3CC2)cc1 (stereo not given)	.	.	.	.	-14.6%	.	.
CC(C)n1c(NCCc2ccccc2)nc2c1c(=O)n(C)c(=O)n2C	?	?	?	-87.4*	15.8µM*	7.91µM*	?
Cc1cccc(Cn2c(O)c(N=NC(=S)Nc3ccccc3F)c3ccccc32)c1	?	3.98µM*	-25.1%	-37.4	-4.7%	7.91µM*	?
COC(=O)CC=C[C@@H](C)[C@@H](C=NOC[C@@H](O)[C@H]1O[C@@H]2OC(C)(C)O[C@H]2[C@@H]1O)OC	21.9%[14.2 µM]	.	?	.	.	.	.
Cc1ccc2sc(N(CCCN(C)C)C(=O)c3ccc(Br)s3)nc2c1C	14.6µM*	7.08µM*	?	-15.2	-22.8%	?	-28.0%
CCOc1cc(CNc2ccc3c(c2)OCCO3)cc(Br)c1OCC(N)=O	-22.2%	-25.4%	-19.0%	-33.0	.	.	.
SMILES	Marburg entry inh	HCV inh	LASV entry inh	HCMV inh	FMDV antiviral	HCV confirm	HCV cytotox
CCn1c(NCc2ccccn2)nc2c1c(=O)n(C)c(=O)n2C	?	20.8%	0.5%	-33.3	8.1%	.	.
O=C(/C=C\c1ccc2c(c1)OCO2)Nc1c2c(nn1-c1ccc(Cl)cc1)CSC2	-19.1%	?	-9.8%	6.1	-25.9%	12.5µM*	12.7%
O=C(/C=C/c1ccc(Cl)c(Cl)c1)NCc1ccco1	16.9%	1.8%	?	-11.0	18.9%	.	.
Cc1ccc(S(=O)(=O)c2nnn3c2nc(NCc2ccccc2)c2sccc23)cc1	.	.	-4.4%[46.1 µM]	?	-14.6%	.	.
C/C=C/c1ccc(O)c(OC)c1	.	-8.8%	.	41.7	-3.0%	.	.
COC1C(O)C(C)OC(OC2CCC3(C)C(CCC4C3C(O)CC3(C)C(C5=CC(=O)OC5)CCC43O)C2)C1O (stereo not given)	?	1.58µM*	?	-99.5*	-20.8%	1.12µM*	?
Cc1nc2ccc(S(=O)(=O)N(CC(=O)Nc3cccc(C)c3C)Cc3ccccc3)cc2s1	.	.	14.9%[46.1 µM]	-14.5	-14.6%	.	.
CCOc1ccc(CCNc2nc3c(c(=O)n(C)c(=O)n3C)n2CC)cc1OCC	?	5.62µM*	?	-96.5*	-24.7%	6.28µM*	14.1µM*
Cc1nn(C)c(C)c1NC(=O)CCSc1nc(-c2ccco2)cc(C(F)(F)F)n1	-17.8%	3.98µM*	-9.4%	?	0.0%	?	-22.5%
CSCCC(NC(=O)c1ccco1)C(=O)Nc1ccc(C)c(S(=O)(=O)N2CCOCC2)c1 (stereo not given)	-28.0%	-6.0%	1.0%[46.1 µM]	-10.0	-8.3%	.	.
c1cc2c(cc1C1CCCCC1)c1c3n2CCCNC3CCC1 (stereo not given)	?	3.55µM*	?	-2.7	0.0%	28µM*	31.5µM*
CCOC(=O)C1(CCc2ccccc2)CCN(Cc2csc(C(C)=O)c2)CC1	?	6.31µM*	-14.2%	?	12.6µM*	14.1µM*	?
COc1ccc(CNC(=O)c2cc3ccccc3oc2=O)cc1	.	9.8%	.	-24.2	23.8%	.	.
O=C(Nc1ccc([N+](=O)[O-])cc1)/C(=C/c1cccc([N+](=O)[O-])c1)NC(=O)C1CCCCC1	?	?	-3.1%	15.1	.	22.3µM*	48.2%
CC1CCc2c(N3CCC(O)CC3)c(F)cc3c(=O)c(C(=O)O)cn1c23 (stereo not given)	.	9.3%	.	36.4	-0.5%	.	.
NC(=O)c1ccccc1NC(=O)/C=C/C(=O)O	9.9%[46.1 µM]	18.1%	-3.6%	4.0	14.9%	.	.
COc1ccc(NC(=S)N2CCCC(c3nc4ccc(C)cc4[nH]3)C2)cc1 (stereo not given)	-21.6%	5.01µM*	?	-5.0	2.5%	0.0353µM*	10.1%
